D2 PAM-1 = HTS Assay for Positive Allosteric Modulators of the Human D2 Dopamine Receptor: Primary Screen for Potentiators; AID 485347, 2010; hit rate 0.34% among 340,000; D(2) dopamine receptor (Homo sapiens), P14416; HEK293 T-REx D2, calcium flux, EC20 dopamine potentiation; potentiation, % at 10 µM;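 active = potentiation over 3 SD above the plate norm, cut at about 30% in these data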; also: 0% is about no effect
Target sequence (P14416 whole entry, looked up): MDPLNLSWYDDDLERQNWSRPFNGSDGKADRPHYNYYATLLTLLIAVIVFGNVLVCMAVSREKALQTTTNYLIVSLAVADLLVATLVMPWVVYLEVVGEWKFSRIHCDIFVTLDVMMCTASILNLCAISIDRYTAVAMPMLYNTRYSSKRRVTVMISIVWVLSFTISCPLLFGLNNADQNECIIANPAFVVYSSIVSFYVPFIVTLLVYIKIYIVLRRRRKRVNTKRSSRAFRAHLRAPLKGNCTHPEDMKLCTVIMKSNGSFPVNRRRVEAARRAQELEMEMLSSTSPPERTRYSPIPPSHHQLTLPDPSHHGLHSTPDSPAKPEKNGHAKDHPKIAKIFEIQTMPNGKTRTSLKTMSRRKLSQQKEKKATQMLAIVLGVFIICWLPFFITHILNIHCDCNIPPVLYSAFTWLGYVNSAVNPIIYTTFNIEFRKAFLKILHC
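Using a no-wash calcium dye in inducible, force-coupled HEK293 Trex cells expressing D2, we tracked fluorescence each second for 180 s after compound, then for 180 s after EC20 dopamine to detect augmented signalling.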
D2 PAM-2 = Beta-Arrestin HTS for Positive Allosteric Modulators of the Human D2 Dopamine Receptor: Potentiators; hit rate 0.23% among 360,000; DiscoveRx D2 beta-arrestin cells, luminescence, 90 min; 100% = 57 uM dopamine signal; AID 624464, 2012; D(2) dopamine receptor (Homo sapiens), P14416; potentiation, % (test concentration not listed); in the data active = potentiation above about 50%; inconclusive = mostly about 30% to 49%
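D2 cells co-treated with compound plus 50 nM dopamine (EC20) for 90 min at 37 deg C to detect potentiation. Beta-arrestin recruitment was read as enzyme-fragment luminescence after 1 h at ambient temperature. Full response was set by 57 uM dopamine.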
D2 ag-1 = HTS Assay for Allosteric Agonists of the Human D2 Dopamine Receptor: Primary Screen for Agonists | HEK293 T-REx D2 cells, calcium flux agonist mode | AID 485358, 2010 | activation, % at 2 µM | D(2) dopamine receptor (Homo sapiens), P14416 | hit rate 0.53% among 340,000;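 active = activation over 3 SD above normal in the single-dose calcium agonist read, cut at about 30% in these data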; also: 0% is about no effect
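HEK293 Trex D2 cells, tetracycline-induced, o/n 30 C 5% CO2; no-wash Ca dye, RT 30–90 min; 10-cycle baseline, 23 nl cpd added, kinetic Ca read 180 s; agonist hits = positive Ca response.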
D2 antag = HTS Assay for Allosteric Antagonists of the Human D2 Dopamine Receptor: Primary Screen for Antagonists; hit rate 2% among 340,000; inhibition, % at 10 µM; HEK293 TREx D2 cells, calcium flux, dopamine EC80; D(2) dopamine receptor (Homo sapiens), P14416; in the data active = inhibition above about 30%; inactive = below that, where a call was filed; also: 0% is about no effect
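Inhibition of EC80 dopamine-driven calcium flux, recorded kinetically, defines activity here; cells are a tetracycline-induced HEK293 T-REx line expressing force-coupled D2.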
D2 ag-2 = Beta-Arrestin HTS for Positive Allosteric Modulators of the Human D2 Dopamine Receptor: Agonists; D(2) dopamine receptor (Homo sapiens), P14416; DiscoveRx PathHunter D2 beta-arrestin, luminescence, 90 min; 100% = 57 uM dopamine signal; activation, % (concentration not given with the values); hit rate 0.084% among 360,000; in the data active = activation above about 40%; inconclusive = between about 15% and that limit
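Agonist mode: compounds alone added to overnight-plated D2 PathHunter cells for 90 min at 37 C, with 57 uM final dopamine (EC100) defining full response. Beta-arrestin recruitment detected by chemiluminescent reagent, read after 1 h at ambient temperature.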
Active calls of the source: *; ? = inconclusive; nt = not tested or not shown; ! = not active in a repeat. Only some compounds are listed: those with a hit (about 2.4% of all), similar ones and a draw of the others.

SMILES	D2 PAM-1	D2 PAM-2	D2 ag-1	D2 antag	D2 ag-2
O=C(CC1C(=O)N(c2ccccc2)C(=O)N1Cc1ccc2c(c1)OCO2)Nc1ccccc1 (stereo unspecified)	3	nt	0	nt	nt
COc1ccc(CCC(C)N2CCC(Oc3ccc(C(=O)N4CCCC4)cc3)CC2)cc1 (stereo unspecified)	-5	-17	0	30*	-5
CCC(C)c1ccccc1N1CC(C(=O)N2CCN(S(=O)(=O)c3cccc([N+](=O)[O-])c3)CC2)CC1=O (stereo unspecified)	-8	8	1	36*	4
Cc1cc(C)cc(NC(=O)c2cccc(NC3=NC4CS(=O)(=O)CC4S3)c2)c1 (stereo unspecified)	4	-7	0	34*	-10
Cc1ccc(Cl)cc1S(=O)(=O)N1CCC(C(=O)NC2CCN(Cc3ccccc3)CC2)CC1	-22	-16	3	31*	-3
O=C(CC(c1ccccc1)c1cc(Br)ccc1O)NCC1(c2ccccc2)CCCC1 (stereo unspecified)	8	nt	-1	nt	nt
Cc1ccc(CN2CCSc3ccc(C(=O)Nc4ccc(C)cc4)cc32)cc1	1	nt	nt	nt	nt
CNC(=O)c1ccccc1NC(=O)c1ccco1	34*	8	-1	-3	-4
COC(=O)c1ccccc1NC(=O)c1cc2cc(C)ccc2n1C	-5	nt	nt	nt	nt
CC(C)(C)NC(=O)C(c1ccncc1)N(Cc1cccs1)C(=O)c1csnn1 (stereo unspecified)	-6	-4	1	-3	-1
CCC(=O)Nc1cc2c3c(c1)CCN3C(=O)CC2	6	-7	1	33*	-4
CCS(=O)(=O)NC(C)C(c1cccs1)N1CCN(c2ccc(F)cc2)CC1 (stereo unspecified)	-4	-2	2	40*	-1
Cc1cccc(-c2nc3scc(CCNS(=O)(=O)c4ccc(Oc5ccccc5)cc4)n3n2)c1	14	nt	1	nt	nt
Clc1ccccc1CN1CCc2nc(N3CCN(c4ncccn4)CC3)ncc2C1	-7	nt	22	nt	nt
COc1ccc(C)cc1Nc1nc2cc(Cl)c(Cl)cc2nc1-n1nc(C)cc1C	-3	nt	0	nt	nt
CC(=O)Nc1cccc(Oc2ncnc3scc(-c4ccc(C)cc4)c23)c1	-6	7	1	34*	5
COc1ccc(C)cc1S(=O)(=O)Nc1ccc(F)c(Cl)c1	-1	28	0	32*	-3
CC(NC(=O)CCNC(=O)c1ccccc1Cl)c1ccc(-n2ccnc2)cc1 (stereo unspecified)	-4	-1	0	-26	-1
Cc1c(C(=O)N2CCC(C)CC2)c(S(=O)(=O)N2CCN(c3cccc(Cl)c3)CC2)c(C)n1C	1	nt	nt	nt	nt
C/C(=N\NC(=O)c1c(C)nc2ccccn12)c1ccccc1F	-1	-1	0	31*	-1
Cc1ccc(NC(=S)N2CCCC(c3nc4ccccc4[nH]3)C2)cc1 (stereo unspecified)	nt	-11	nt	nt	2
Cc1ccc(S(=O)(=O)N2CCN(C(=O)C(C)Cn3nc(C)c(C)c3C)CC2)cc1 (stereo unspecified)	-7	2	1	11	-1
CCN(CC)C(=O)N1CCN(C)CC1	9	-1	1	32*	-2
O=C(COC(=O)COc1ccccc1)NC12CC3CC(CC(C3)C1)C2	19	-4	0	34*	-2
COc1nc(OC)nc(N2CCCCCC2)n1	4	-4	-1	33*	0
SMILES	D2 PAM-1	D2 PAM-2	D2 ag-1	D2 antag	D2 ag-2
Cc1cccc(C2NC(=O)c3c(sc4c3CCN(C)C4)N2)c1O (stereo unspecified)	-17	nt	-1	nt	nt
Cc1ccn2c(Nc3ccc4c(c3)OCO4)c(-c3ccc(C)o3)nc2c1	-5	nt	0	nt	nt
CC1CCN(S(=O)(=O)c2cc(C(=O)NCc3ccc(F)cc3)n(C)c2)CC1	4	nt	-2	nt	nt
Cc1ccc(S(=O)(=O)Nc2cccc3cccnc23)cc1	-11	-33	-1	-16	-6
Cc1noc(/C=C/NCc2cccnc2)c1S(=O)(=O)N(C)CC(=O)N1CCc2ccccc21	-8	-6	-1	57*	-3
N#CC1=C(N)C(C#N)(C#N)[C@H](c2ccoc2)[C@H]2CN(Cc3ccccc3)CC=C12	3	-17	31*	1	1
CCn1c(SCC(=O)c2[nH]c(C)c(C(C)=O)c2C)nnc1-c1cccs1	-8	3	0	99*	0
Cc1nnc(N/N=C/c2cccc(OCc3ccc(Cl)c(Cl)c3)c2)n1N	-9	74*	-1	-29	15
COc1ccc(C(=O)c2c(C(F)(F)F)oc3c2C(=O)c2ccccc2C3=O)cc1OC	5	?	2	31*	?
COC(=O)CNC(c1ccccc1)c1cc(Br)ccc1NC(=O)c1cc(OC)c(OC)c(OC)c1 (stereo unspecified)	-7	nt	0	nt	nt
CCS(=O)(=O)c1nc(S(=O)(=O)c2ccc(C)cc2)c(N2CCCCCC2)s1	nt	-13	nt	nt	-2
COc1ccc(CCNC(=S)NNC(=O)c2c(Br)c(C)nn2C)cc1OC	1	5	3	-6	7
CC1CCC(NC(=O)CSc2nncs2)CC1 (stereo unspecified)	-3	3	0	4	-2
COC(=O)c1ccccc1-c1c2ccc(=N)cc-2oc2cc(N)ccc12	-20	-15	97*	77*	-16
OC(CN1CCN(c2ccccc2F)CC1)c1ccc(F)cc1 (stereo unspecified)	10	-9	0	1	9
O=C(NC1(C(F)(F)F)NC(=O)N(Cc2cccnc2)C1=O)c1ccc(F)cc1 (stereo unspecified)	39*	-4	-1	6	2
CCc1cccc(NC(=O)Cn2c(=O)n(Cc3ccccc3)c(=O)c3c(C)c(C(=O)N(C)C)sc32)c1	1	nt	0	nt	nt
COc1ccccc1C(=O)Oc1cc(N)n(S(=O)(=O)c2ccc(C)cc2)n1	-3	-7	0	-11	-3
O=C(Cn1c2[n+](c3ccc(C(F)(F)F)cc31)CCCCC2)Nc1ccc(Br)cc1	-25	-9	0	56*	-3
Cc1ccc2c(c1)c(=O)c(C(=O)c1ccncc1)cn2CC(=O)Nc1c(C)cccc1C	-2	nt	0	nt	nt
Cc1ccc(CN2CCN(CCC(C)C)C(CCO)C2)s1 (stereo unspecified)	-25	-18	0	57*	-3
N/C(=N\c1nc2c(c(=O)[nH]1)CCC2)Nc1ccccc1	-5	-1	0	30*	2

Bioassay records (PubChem)
